# Laboratory results: PubChem BioAssay (NCATS)
# Records with an inconclusive call do not appear. Entries that show only a call come without a potency. A number with no mark means an inactive call. Activity calls are given as the source filed them. The call rests on the fitted dose curve; in most records, active means well fitted cell-killing curve with a large enough effect; inconclusive means small, poorly fitted or top-dose-only effect, or effect the other way; inactive means flat fitted curve, though single readings scatter.
# Tested on: PA-1
# Assay: Primary qHTS to identify gynecologic anti-cancer compounds using libraries of approved drugs and bioactive compounds (AID 1345084); further: nearly all actives have a fitted effect of over 55% in size
# Conditions: Gynecologic cancer cell panel viability, ATPlite luminescence, 48 h; series mostly up to 57.5 µM
# In short: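 Cytotoxicity screen measuring ATP content by luciferase luminescence. Each compound is applied at five concentrations for 48 h at 37 C with 5% CO2.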
SMILES,Potency,"activity change, negative = cytotoxicity"
C[C@@H](C1=C(CCN(C)C)Cc2ccccc21)c1ccccn1,inactive,
O=C1OC2(c3ccccc31)c1cc(I)c(O)c(I)c1Oc1c2cc(I)c(O)c1I,inactive,
CCOCCn1c(C2CCN(CCc3ccc(C(C)(C)C(=O)O)cc3)CC2)nc2ccccc21,inactive,
O=C(Oc1ccccc1)c1cccc(C(=O)Oc2ccccc2)c1,inactive,
CCc1cc2cc(OC)c(OC)cc2c(Cc2ccccc2)n1,inactive,
CCOc1ncc(F)c(=O)[nH]1,inactive,
COCCOCC(OC)OC,inactive,
O=C(O)c1ccc(OCCN2CCCCC2)cc1,inactive,
Oc1ccccc1,inactive,
O=C(OCCN1CCOCC1)c1cccnc1Nc1cccc(C(F)(F)F)c1,inactive,
O=C(O)c1ccccc1Nc1cc(Cl)ccc1C(=O)O,inactive,
COc1ccc2cc(C=O)ccc2c1,inactive,
COc1ccc2c(c1)c(CC(=O)OC/C=C(\C)CC/C=C(\C)CCC=C(C)C)c(C)n2C(=O)c1ccc(Cl)cc1,inactive,
O=C(O)[C@@H](O)[C@H](O)[C@H](O)[C@@H](O)C(=O)O,inactive,
CNC(=O)c1c(I)c(NC(C)=O)c(I)c(C(=O)O)c1I,inactive,
NCC[C@H](O)C(=O)N[C@@H]1C[C@H](N)[C@@H](O[C@H]2O[C@H](CN)[C@@H](O)[C@H](O)[C@@H]2O)[C@H](O)[C@@H]1O[C@H]1O[C@H](CO)[C@@H](O)[C@H](N)[C@@H]1O,,20.2% [at 0.462 µM]
O=C1Cc2cc(Cl)ccc2N1,inactive,
CN(C)CCOC1=Cc2ccccc2Sc2ccc(Cl)cc21,inactive,
